# Data: PubChem BioAssay (NCI)
# About 83,000 compounds went through this panel and 20% of them were active in at least one assay; those are over-represented in the sample as a whole.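 Percent growth is the endpoint: 0 to 100 indicates growth inhibition (40 means 60% inhibition), 0 means no net growth, and negative values indicate cell death.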 Values without a mark were called inactive. The source made the active and inactive calls. The calls were made as follows: active = growth percent below 10; inactive = the rest.
# Assays:
# Test in all cases: NCI-60 one-dose screen, 48 h (100 = growth as untreated, 0 = no growth, -100 = all killed)
# Settings in all cases: 10 µM unless noted
# NCI-H23 lung = test system: NCI-H23 lung
# NCI-H226 lung = test system: NCI-H226 lung
# NCI-H322M lung = test system: NCI-H322M lung
# HOP-62 NSCLC = test system: HOP-62 NSCLC
# NCI-H460 lung = test system: NCI-H460 lung
# HOP-92 NSCLC = test system: HOP-92 NSCLC
# NCI-H522 lung = test system: NCI-H522 lung
# A549/ATCC NSCLC = test system: A549/ATCC NSCLC
# 786-0 renal = test system: 786-0 renal
# COLO 205 colon = test system: COLO 205 colon
SMILES,growth (NCI-H23 lung),growth (NCI-H226 lung),growth (NCI-H322M lung),growth (HOP-62 NSCLC),growth (NCI-H460 lung),growth (HOP-92 NSCLC),growth (NCI-H522 lung),growth (A549/ATCC NSCLC),growth (786-0 renal),growth (COLO 205 colon)
CCN(CC)CC(=O)Nc1c(C)cccc1C,106%,92.9%,90.2%,106%,112%,104%,101%,104%,95.4%,115%
COC1OCC(OS(=O)(=O)c2ccc(C)cc2)C(OC(=O)c2ccccc2)C1OC(=O)c1ccccc1 (stereo not given),68.4%,68.4%,76.6%,42.2%,17.4%,62.2%,19%,48.7%,42.1%,36.4%
Cc1ccc2nc(-c3ccc(-n4on4-c4ccc(/C=C/c5ccc(-n6on6-c6ccc(-c7nc8ccc(C)cc8s7)cc6)cc5S(=O)(=O)O)c(S(=O)(=O)O)c4)cc3)sc2c1,105%,108%,112%,121%,114%,138%,117%,113%,98.2%,119%
CCc1cccc(-c2ccccc2)c1,107%,109%,107%,101%,108%,92.9%,106%,104%,98.8%,105%
O=C(NC(=S)Nc1ccc(Cl)cc1)c1ccccc1,98.4%,108%,107%,96.6%,105%,85.8%,53%,85.1%,90.9%,132%
CC(C)C1(C(C)C)NC(=O)NC1=O,99.2%,102%,119%,96.6%,99.9%,93.2%,94.8%,101%,101%,117%
CC(=O)c1cc2c(c(O)c1C)C(=O)C(=O)c1c(O)cccc1-2,-15.3% (active),-69.7% (active),-83.6% (active),-78.5% (active),-57.6% (active),-43.9% (active),-62.4% (active),-66.8% (active),-78.6% (active),-75.4% (active)
OCc1cnccc1NC12CC3CC(CC(C3)C1)C2,102%,95.4%,103%,101%,100%,86.2%,86.1%,96%,101%,91.1%
CCC1S/C(=N\N=C(/C)c2cccs2)N(c2ccccc2)C1=O (stereo not given),101%,136%,109%,65.4%,112%,85.1%,82.2%,89.5%,86.2%,114%
Nc1ccc(S(=O)(=O)Nc2cc(I)cc(I)c2)cc1,93.6%,113%,94.8%,91.1%,109%,79.2%,90.1%,112%,95.5%,123%
O=[N+]([O-])c1ccc(NS(=O)(=O)c2ccccc2)c2ccccc12,34.3%,59.4%,71.9%,50.6%,38.2%,1.99% (active),18.2%,57.1%,51.5%,59.1%
CNCCCOc1c(Br)cc(CCNC(=O)/C(Cc2ccc(OC)c(Br)c2)=N/O)cc1Br,62.7%,77.3%,70.3%,67.5%,15.8%,40.9%,29.3%,49.7%,40.6%,-58.6% (active)
CCc1cccc(C)c1NC(=O)c1sc2nc3c(cc2c1N)CCCCC3,45.3%,50.7%,41.4%,36.9%,13.3%,72.2%,-9.98% (active),32.9%,44.8%,7.73% (active)
O=C(Nc1ccc(-n2ccc3c(NC(=O)c4ccccc4)nccc32)cc1)Nc1cccc(C(F)(F)F)c1,38.7%,44.7%,63.2%,84.5%,34.3%,32.3%,45.8%,7.66% (active),88.1%,64.7%
